Laboratory results taken from PubChem BioAssay AID1159580 (chemical genetic matrix, 2015).
Screen size: about 5,500 compounds; about 2,000 (36%) were called active. About 18% were inconclusive and are not listed. Rule as the data show it: active = normalized growth mostly below about 0.91 (no sharp cut-off); inconclusive = no clear call, values can overlap the other calls; inactive = mostly above about 0.92. The list shows a part of the results.

Assay: chemical genetic growth profiling, strain panel (AID 1159580);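 also: tested at 20 µM; growth read once vehicle control cultures reached saturation at 30 °C; 1 = growth at the plate median or of vehicle wells; lower values mean less growth of the strain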
Details: growth OD

Measured: normalized growth

CN[C@@H](C)[C@@H](O)c1ccccc1
inactive: S. cerevisiae deletion strains, locus YKL068W, stronger effect = lower value 0.978 | S. cerevisiae deletion strains, locus YKL085W, strain MDH1 (second series), stronger effect = lower value 0.992 | S. cerevisiae deletion strains, locus YKL085W, strain MDH1, stronger effect = lower value 0.992 | S. cerevisiae deletion strains, locus YKL160W, strain elf1, stronger effect = lower value 0.968 | S. cerevisiae deletion strains, locus YKL190W, strain CNB1, stronger effect = lower value 0.998 | S. cerevisiae deletion strains, locus YKR001C, strain vps1, stronger effect = lower value 0.978 | S. cerevisiae deletion strains, locus YKR026C, strain gcn3, stronger effect = lower value 0.994 | S. cerevisiae deletion strains, locus YKR091W, strain srl3, stronger effect = lower value 1 | S. cerevisiae deletion strains, locus YLL001W, strain dnm1, stronger effect = lower value 1.01 | S. cerevisiae deletion strains, locus YLL026W, stronger effect = lower value 1.01 | S. cerevisiae deletion strains, locus YLL041C, strain sdh2, stronger effect = lower value 1 | S. cerevisiae deletion strains, locus YLR027C, strain aat2, stronger effect = lower value 1 | S. cerevisiae deletion strains, locus YLR039C, strain RIC1, stronger effect = lower value 0.966 | S. cerevisiae deletion strains, locus YLR058C, strain SHM2, stronger effect = lower value 0.988 | S. cerevisiae deletion strains, locus YLR102C, strain apc9, stronger effect = lower value 0.99 | S. cerevisiae deletion strains, locus YLR113W, strain HOG1, stronger effect = lower value 0.984 | S. cerevisiae deletion strains, locus YLR221C, strain rsa3, stronger effect = lower value 0.994 | S. cerevisiae deletion strains, locus YLR258W, strain gsy2, stronger effect = lower value 0.981 | S. cerevisiae deletion strains, locus YLR262C, strain YPT6 (second series), stronger effect = lower value 1.01 | S. cerevisiae deletion strains, locus YLR262C, strain YPT6, stronger effect = lower value 0.914 | S. cerevisiae deletion strains, locus YLR268W, strain sec22, stronger effect = lower value 0.983 | S. cerevisiae deletion strains, locus YLR320W, strain mms22, stronger effect = lower value 0.985 | S. cerevisiae deletion strains, locus YLR330W, strain CHS5, stronger effect = lower value 0.987 | S. cerevisiae deletion strains, locus YLR342W, strain FKS1 (second series), stronger effect = lower value 0.99 | S. cerevisiae deletion strains, locus YLR342W, strain FKS1, stronger effect = lower value 1.01 | S. cerevisiae deletion strains, locus YLR357W, strain rsc2, stronger effect = lower value 0.972 | S. cerevisiae deletion strains, locus YLR370C, strain arc18, stronger effect = lower value 0.982 | S. cerevisiae deletion strains, locus YLR371W, strain rom2, stronger effect = lower value 0.981 | S. cerevisiae deletion strains, locus YLR384C, strain iki3, stronger effect = lower value 0.993 | S. cerevisiae deletion strains, locus YLR418C, strain cdc73, stronger effect = lower value 1.02 | S. cerevisiae deletion strains, locus YML016C, strain PPZ1, stronger effect = lower value 0.987 | S. cerevisiae deletion strains, locus YML032C, strain rad52, stronger effect = lower value 0.979 | S. cerevisiae deletion strains, locus YML120C, strain ndi1, stronger effect = lower value 1.01 | S. cerevisiae deletion strains, locus YML124C, strain tub3, stronger effect = lower value 0.99 | S. cerevisiae deletion strains, locus YMR058W, strain fet3, stronger effect = lower value 1.01 | S. cerevisiae deletion strains, locus YMR078C, strain ctf18, stronger effect = lower value 0.985 | S. cerevisiae deletion strains, locus YMR125W, strain sto1, stronger effect = lower value 0.985 | S. cerevisiae deletion strains, locus YMR129W, stronger effect = lower value 0.976 | S. cerevisiae deletion strains, locus YMR205C, strain PFK2, stronger effect = lower value 0.984 | S. cerevisiae deletion strains, locus YMR223W, strain ubp8, stronger effect = lower value 0.985 | S. cerevisiae deletion strains, locus YMR231W, strain pep5, stronger effect = lower value 0.998 | S. cerevisiae deletion strains, locus YMR263W, strain SAP30, stronger effect = lower value 1.01 | S. cerevisiae deletion strains, locus YMR307W, strain GAS1, stronger effect = lower value 0.881 | S. cerevisiae deletion strains, locus YNL067W, strain RPL9B, stronger effect = lower value 1.04 | S. cerevisiae deletion strains, locus YNL071W, strain lat1, stronger effect = lower value 1.01 | S. cerevisiae deletion strains, locus YNL183C, strain NPR1, stronger effect = lower value 0.978 | S. cerevisiae deletion strains, locus YNL209W, strain ssb2, stronger effect = lower value 0.978 | S. cerevisiae deletion strains, locus YNL233W, strain BNI4, stronger effect = lower value 1.05 | S. cerevisiae deletion strains, locus YNL248C, strain rpa49, stronger effect = lower value 0.986 | S. cerevisiae deletion strains, locus YNL250W, strain rad50, stronger effect = lower value 0.99 | S. cerevisiae deletion strains, locus YNL271C, strain bni1, stronger effect = lower value 0.976 | S. cerevisiae deletion strains, locus YNL298W, strain CLA4, stronger effect = lower value 0.97 | S. cerevisiae deletion strains, locus YNL307C, strain MCK1, stronger effect = lower value 0.992 | S. cerevisiae deletion strains, locus YNL322C, strain KRE1 (second series), stronger effect = lower value 0.977 | S. cerevisiae deletion strains, locus YNR049C, strain mso1, stronger effect = lower value 0.998 | S. cerevisiae deletion strains, locus YNR052C, strain pop2, stronger effect = lower value 0.997 | S. cerevisiae deletion strains, locus YOL006C, strain TOP1, stronger effect = lower value 1.07 | S. cerevisiae deletion strains, locus YOL012C, strain htz1 1.99 | S. cerevisiae deletion strains, locus YOL147C, strain pex11, stronger effect = lower value 0.993 | S. cerevisiae deletion strains, locus YOR001W, strain rrp6, stronger effect = lower value 0.997 | S. cerevisiae deletion strains, locus YOR061W, strain CKA2, stronger effect = lower value 0.971 | S. cerevisiae deletion strains, locus YOR069W, strain VPS5, stronger effect = lower value 0.986 | S. cerevisiae deletion strains, locus YOR070C, strain gyp1, stronger effect = lower value 0.984 | S. cerevisiae deletion strains, locus YOR080W, strain dia2, stronger effect = lower value 0.994 | S. cerevisiae deletion strains, locus YOR083W, strain WHI5, stronger effect = lower value 0.961 | S. cerevisiae deletion strains, locus YOR106W, strain vam3, stronger effect = lower value 1.01 | S. cerevisiae deletion strains, locus YOR136W, strain idh2, stronger effect = lower value 0.991 | S. cerevisiae deletion strains, locus YOR144C, strain elg1, stronger effect = lower value 0.987 | S. cerevisiae deletion strains, locus YOR184W, strain ser1, stronger effect = lower value 0.987 | S. cerevisiae deletion strains, locus YOR231W, strain MKK1, stronger effect = lower value 0.98 | S. cerevisiae deletion strains, locus YOR265W, strain rbl2, stronger effect = lower value 1 | S. cerevisiae deletion strains, locus YOR270C, strain vph1, stronger effect = lower value 1.04 | S. cerevisiae deletion strains, locus YOR290C, strain snf2, stronger effect = lower value 0.972 | S. cerevisiae deletion strains, locus YOR316C, strain cot1, stronger effect = lower value 0.986 | S. cerevisiae deletion strains, locus YPL051W, strain arl3, stronger effect = lower value 0.99 | S. cerevisiae deletion strains, locus YPL078C, strain atp4, stronger effect = lower value 1.02 | S. cerevisiae deletion strains, locus YPL106C, strain sse1, stronger effect = lower value 0.937 | S. cerevisiae deletion strains, locus YPL240C, strain hsp82, stronger effect = lower value 0.993 | S. cerevisiae deletion strains, locus YPL241C, strain CIN2, stronger effect = lower value 0.979 | S. cerevisiae deletion strains, locus YPL256C, strain CLN2, stronger effect = lower value 1.03 | S. cerevisiae deletion strains, locus YPR119W, strain clb2, stronger effect = lower value 0.983 | S. cerevisiae deletion strains, locus YPR141C, strain kar3, stronger effect = lower value 0.989 | S. cerevisiae deletion strains, locus YPR163C, strain tif3, stronger effect = lower value 0.989 | S. cerevisiae deletion strains, locus YPR167C, strain met16, stronger effect = lower value 0.988 | S. cerevisiae deletion strains, strain wtn01, stronger effect = lower value 1 | S. cerevisiae strains, strain wild type, stronger effect = lower value 0.987
